What was measured:
Assay in all cases: PBM binding z-score (relative to random genomic background probes); higher = stronger binding; sequences stand for … in GC…GCGATTGACAGCGTAGAATGAAGG
[1] = tested on: FXR:RXRa (NR concentration 270 nM, RXRa partner concentration 90 nM)
Outline: (§1)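 Each nuclear receptor dimer, without ligand, was incubated for 1 h on custom Agilent 4×180K protein-binding microarrays. Binding was detected with antibodies against each partner (one per run), and scanned fluorescence was regression-normalized. The binding z-scores are referenced to random human genomic background probes.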

[2] = tested on: LXRa:RXRa (NR concentration 270 nM, RXRa partner concentration 90 nM)
Outline: as §1

[3] = tested on: LXRa homodimer (NR concentration 270 nM)
Outline: as §1

[4] = tested on: LXRb:RXRa (NR concentration 270 nM, RXRa partner concentration 90 nM)
Outline: as §1

[5] = tested on: LXRb homodimer (NR concentration 270 nM)
Outline: as §1

[6] = tested on: PPARa:RXRa (NR concentration 270 nM, RXRa partner concentration 90 nM)
Outline: as §1

[7] = tested on: PPARg:RXRa 270nM:90nM, anti-RXR (NR concentration 270 nM, RXRa partner concentration 90 nM)
Outline: as §1

[8] = tested on: PPARg:RXRa 30nM:10nM, anti-RXR (NR concentration 30 nM, RXRa partner concentration 10 nM)
Outline: as §1

[9] = tested on: PPARg:RXRa 90nM:30nM, anti-RXR (NR concentration 90 nM, RXRa partner concentration 30 nM)
Outline: as §1

[10] = tested on: PPARg:RXRa DBDmut IVT, anti-RXR (DBD mutation: RXRa K156A/R161A, NR concentration 270 nM, RXRa partner concentration 90 nM)
Outline: as §1

[11] = tested on: PPARg:RXRa IVT, anti-PPARg (NR concentration 270 nM, RXRa partner concentration 90 nM)
Outline: as §1

[12] = tested on: PPARg DBDmut:RXRa IVT, anti-PPARg (DBD mutation: PPARg1 K132A/R137A, NR concentration 270 nM, RXRa partner concentration 90 nM)
Outline: as §1

[13] = tested on: PPARg DBDmut IVT, anti-PPARg (DBD mutation: PPARg1 K132A/R137A, NR concentration 270 nM)
Outline: as §1

[14] = tested on: PPARg homodimer (NR concentration 180 nM)
Outline: as §1

[15] = tested on: PXR:RXRa (NR concentration 270 nM, RXRa partner concentration 90 nM)
Outline: as §1

[16] = tested on: PXR homodimer (NR concentration 270 nM)
Outline: as §1

[17] = tested on: RARa:RXR (NR concentration 270 nM, RXRa partner concentration 90 nM)
Outline: as §1

[18] = tested on: RARa homodimer (NR concentration 270 nM)
Outline: as §1

[19] = tested on: RARb:RXRa (NR concentration 270 nM, RXRa partner concentration 90 nM)
Outline: as §1

[20] = tested on: PPARg:RXRa (NR concentration 180 nM, RXRa partner concentration 90 nM)
Outline: as §1

Row | Sequence | PBM binding z-score [1] | PBM binding z-score [2] | PBM binding z-score [3] | PBM binding z-score [4] | PBM binding z-score [5] | PBM binding z-score [6] | PBM binding z-score [7] | PBM binding z-score [8] | PBM binding z-score [9] | PBM binding z-score [10] | PBM binding z-score [11] | PBM binding z-score [12] | PBM binding z-score [13] | PBM binding z-score [14] | PBM binding z-score [15] | PBM binding z-score [16] | PBM binding z-score [17] | PBM binding z-score [18] | PBM binding z-score [19] | PBM binding z-score [20]
1 | CCTTACGGGTCGCTGACAGGTTATAGCATTTGGA | 0.72 | 1.23 | -0.237 | 0.781 | -0.428 | 1.71 | 0.371 | -0.323 | -0.0613 | 0.346 | 0.0988 | -0.356 | -0.76 | 0.641 | 1 | -0.0348 | 1.68 | -0.0216 | 1.18 | –
2 | CCTGCTAGGTCAAGGGTCAGCTAAAGCAGCTCGC | 6.02 | 4.62 | 0.429 | 3.85 | -0.198 | 5.91 | 8.48 | 7.78 | 9.4 | 4.08 | 5.78 | 0.536 | -0.955 | 2.95 | 4.65 | 0.026 | – | 0.368 | 4.96 | –
3 | AGTCAAATTTCACTAGGTAACGTAAGATTCAGCT | -0.177 | -0.14 | -0.0488 | 0.0425 | 0.175 | – | 0.334 | 0.197 | -0.0408 | 1.53 | 2.38 | 0.835 | 0.824 | 0.334 | 0.334 | -0.0218 | 0.0458 | 1.44 | – | 0.5
4 | CAAACTAGGTCAAAGGTCAAAGCCGAGCCAACCA | 8.47 | 7.19 | 5.21 | 7.3 | 2.55 | – | 11.3 | 13.6 | 13 | 8.36 | 8.57 | 2.64 | 1.45 | 4.45 | 6.85 | 1.41 | 9.13 | 2.5 | 5.94 | 13.1
5 | AATTCAGGGTCACTAGGCCAGAGTAGGTACGAAT | 6.96 | 6.2 | 1.95 | 4.99 | 1.68 | – | 7.59 | 4.55 | 6.76 | 4.91 | 6.4 | 5.15 | 2.77 | 4.18 | 4.19 | 0.429 | 5.62 | 1.32 | 4.89 | 9.15
6 | TAGCCTCGGTCATTGGGCCAGTATAGTACGCATC | 0.733 | 0.704 | 0.605 | 0.0326 | -0.0168 | – | 0.0656 | -0.712 | -0.209 | 0.608 | 1.16 | -0.424 | -0.786 | -0.222 | -0.491 | -0.977 | -0.492 | -0.437 | 2.33 | 0.597
7 | CGTCCAACGTCAGCAGGTCAGTGAAAGCGACGTG | -0.27 | -0.136 | -0.366 | -0.0519 | -0.788 | – | -0.476 | -0.755 | -0.842 | 0.148 | 0.161 | -0.345 | -1.13 | -0.114 | 0.174 | -0.448 | 0.556 | -0.438 | 1.82 | -0.188
8 | CCTTACGGGTCAGTGACAGGTTATAGCATTTGGA | 4.29 | 3.37 | 0.351 | 2.96 | -0.126 | – | 2.4 | 0.815 | 1.86 | 1.83 | 1.86 | 0.385 | 0.16 | 1.97 | 2.36 | 0.241 | 3.19 | 0.476 | 3.5 | 1.94
